Data taken from PubChem BioAssay (NCATS).
Results filed as inconclusive are left out. The source made the active and inactive calls. Calls come from the whole dose curve; as a rule, active = well fitted inhibition curve with a large enough effect; inconclusive = small, poorly fitted or top-dose-only effect; inactive = flat fitted curve, though single readings scatter.

test system: Zika virus NS2B-NS3 protease; experiment: Primary screen GU AMC qHTS for Zika virus inhibitors (AID 1347154); settings: Zika NS2B-NS3 unlinked protease, AMC fluorogenic substrate; series mostly up to 54.1 µM; activity change, negative = inhibition: at the top concentration; note: nearly all actives have a fitted effect of over 70% in size;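 for activity change, negative = inhibition: 0% = no-inhibitor control and -100% = no-enzyme control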
How it was run: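 Fluorogenic AMC-substrate cleavage by noncovalent NS2B-NS3 protease complex (25 nM, pH 8.0 Tris buffer with Tween 20) followed for 15 minutes at room temperature (~20% conversion). Percent inhibition from ex340/em450 signal change, fitted by 4-parameter Hill equation.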
Potency is the fitted concentration of half-maximal effect.

SMILES	activity change, negative = inhibition	Potency
CCCCCCCCCCCCCCCC[N+](C)(C)CC	-19.7% (inactive)	–
CCCC(=O)O[C@]1(C(=O)CO)CC[C@H]2[C@@H]3CCC4=CC(=O)CC[C@]4(C)[C@H]3[C@@H](O)C[C@@]21C	-0.591% (inactive)	–
CCCOC(C(=O)OC1CCN(C)CC1)(c1ccccc1)c1ccccc1	2.43% (inactive)	–
CNC(=O)CN(CCN(CCN(CC(=O)[O-])CC(=O)NC)CC(=O)[O-])CC(=O)[O-].O.[Gd+3]	-1.54% (inactive)	–
CCOc1ccc(Cc2nccc3cc(OCC)c(OCC)cc23)cc1OCC	-4.09% (inactive)	–
CCOC(=O)/C=C(C)/C=C/C=C(C)/C=C/c1c(C)cc(OC)c(C)c1C	-12.9% (inactive)	–
COc1cc2c(cc1OC)[C@@H]1CC(=O)[C@@H](CC(C)C)CN1CC2	–	inactive
COc1cccc(CCc2ccccc2OCC(CN(C)C)OC(=O)CCC(=O)O)c1 (centres undefined)	1.06% (inactive)	–
CCN(CC)CCOC(=O)C(c1ccccc1)C1CCCCC1 (centres undefined)	-13% (inactive)	–
COc1cccc2c1C(=O)c1c(O)c3c(c(O)c1C2=O)C[C@@](O)(C(C)=O)C[C@@H]3O[C@H]1C[C@H](N)[C@H](O)[C@H](C)O1	–	inactive
CCOC(=O)OC(C)OC1=C(C(=O)Nc2ccccn2)N(C)S(=O)(=O)c2ccccc21 (centres undefined)	-7.88% (inactive)	–
CC(Cc1cccc(C(F)(F)F)c1)NCCOC(=O)c1ccccc1 (centres undefined)	-5.17% (inactive)	–
O=c1ccc2ccccc2o1	-5.6% (inactive)	–
CCCCCCCCCCOCC(O)CN (centres undefined)	-4.11% (inactive)	–
COc1cc(/C=C/C(=O)O[C@H]2CC[C@]34C[C@]35CC[C@]3(C)[C@@H]([C@H](C)CCC=C(C)C)CC[C@@]3(C)[C@@H]5CC[C@H]4C2(C)C)ccc1O	-3.02% (inactive)	–
COc1ccc(CCN2CCC(Nc3nc4ccccc4n3Cc3ccc(F)cc3)CC2)cc1	-5.8% (inactive)	–
CC(=O)Oc1ccc(C(c2ccc(OC(C)=O)cc2)c2ccccn2)cc1	-5.57% (inactive)	–
Oc1c(I)cc(I)c2cccnc12	-2.13% (inactive)	–
CCCCCCCCCCCCCCCCOP(=O)([O-])OCC[N+](C)(C)C	-14.3% (inactive)	–
O=C(O)CNC(=O)c1ccccc1	0.579% (inactive)	–

SMILES	activity change, negative = inhibition	Potency
CC(=O)OCC(=O)[C@@]12OC(C)(C)O[C@@H]1C[C@H]1[C@@H]3C[C@H](F)C4=CC(=O)C=C[C@]4(C)[C@@]3(F)[C@@H](O)C[C@@]12C	-3.14% (inactive)	–
CCOc1ccc(NC(=O)CC(C)O)cc1 (centres undefined)	-4.45% (inactive)	–
c1ccc(CNCCNCc2ccccc2)cc1	-3.77% (inactive)	–
NC(CO)(CO)CO	0.809% (inactive)	–
Nc1ccc(/C=C/c2ccc(N)cc2S(=O)(=O)O)c(S(=O)(=O)O)c1	-4.58% [at 0.59 µM] (inactive)	–
CCN(CCCCOC(=O)c1ccc(OC)c(OC)c1)C(C)Cc1ccc(OC)cc1 (centres undefined)	-3.38% (inactive)	–
Cc1ccc(O)c2ncccc12	0.535% (inactive)	–
O=C1c2ccccc2C(=O)C1c1ccccc1	-5.4% (inactive)	–
Oc1ccc(O)cc1	6.88% (inactive)	–
CC(=O)CC(c1ccc([N+](=O)[O-])cc1)c1c(O)c2ccccc2oc1=O (centres undefined)	2.35% (inactive)	–
CCCCC1=NC2(CCCC2)C(=O)N1Cc1ccc(-c2ccccc2-c2nn[nH]n2)cc1	–	inactive
CC(=O)OCC(=O)[C@@]1(OC(C)=O)[C@@H](C)C[C@H]2[C@@H]3C[C@H](F)C4=CC(=O)C=C[C@]4(C)[C@@]3(F)[C@@H](O)C[C@@]21C	-1.77% (inactive)	–
Nc1ccc(C(=O)O)cc1	-1.58% (inactive)	–
C/C=C(/C(=C/C)c1ccc(O)cc1)c1ccc(O)cc1	-10.9% (inactive)	–
CCOc1ccc2nc3cc(N)ccc3c(N)c2c1	–	31.6 µM (active)
CN(C)C(=S)SC(=S)N(C)C	-5.03% (inactive)	–
O=C(O)CCCCC(=O)O	-4.12% (inactive)	–
c1ccc(OCc2ccc(CCCN3CCOCC3)cc2)cc1	-1.47% (inactive)	–
OC[C@H]1O[C@@H](n2cnc3c(=S)nc[nH]c32)[C@H](O)[C@@H]1O	-0.86% (inactive)	–
